# How the values were obtained:
# Assay in all cases: universal protein binding microarray (PBM); transcription factors of Arabidopsis thaliana; high values mean tight binding
# Conditions in all cases: protein: recombinant; tags: GST; chain copies: 2; dsDNA, one strand shown
# GST-ANAC092(1-176) = target: T1, GST-ANAC092(1-176) (Arabidopsis thaliana, UniProt Q9FKA0 1-176)
# T1 sequence: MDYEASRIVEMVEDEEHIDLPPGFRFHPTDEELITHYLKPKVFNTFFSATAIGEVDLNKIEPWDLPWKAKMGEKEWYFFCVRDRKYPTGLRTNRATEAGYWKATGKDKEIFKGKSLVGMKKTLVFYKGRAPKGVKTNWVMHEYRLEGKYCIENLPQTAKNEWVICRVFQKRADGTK
# In short: (§1)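 Each value is a normalised enrichment score (E-score) describing binding. The GST-tagged proteins, NAC-domain, full-length or DNA-binding-domain, were induced in cells (zinc-finger proteins with zinc acetate added) and purified on glutathione–Sepharose 4B. They were applied at 200 to 500 nM final, in duplicate, to double-stranded custom all-10-mer Agilent 4 × 180K arrays, and gapped and ungapped 8-mers were scored.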
# GST-NTL6(1-168) = GST-NTL6(1-168) (Arabidopsis thaliana, UniProt Q9SCK6 1-168)
# In short: as §1
# GST-ANAC055(1-171) = target: T2, GST-ANAC055(1-171) (Arabidopsis thaliana, UniProt Q9LDY8 1-171)
# T2 sequence: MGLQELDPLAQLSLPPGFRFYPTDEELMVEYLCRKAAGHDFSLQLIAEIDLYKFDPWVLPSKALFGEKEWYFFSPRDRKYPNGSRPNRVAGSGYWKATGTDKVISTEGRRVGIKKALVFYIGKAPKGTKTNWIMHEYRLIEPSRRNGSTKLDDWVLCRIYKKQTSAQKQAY
# In short: as §1
# GST-ATAF1 NAC domain = target: T3, GST-ATAF1 NAC domain (Arabidopsis thaliana, UniProt Q39013 7-158)
# T3 sequence: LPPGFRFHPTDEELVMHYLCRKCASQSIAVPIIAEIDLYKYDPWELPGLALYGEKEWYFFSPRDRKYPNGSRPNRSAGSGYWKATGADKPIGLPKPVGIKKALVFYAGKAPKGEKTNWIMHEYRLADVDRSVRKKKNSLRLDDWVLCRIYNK
# In short: as §1
# [1] = target: T4, GST-ANAC092(1-285) full length (Arabidopsis thaliana, UniProt Q9FKA0 1-285)
# T4 sequence: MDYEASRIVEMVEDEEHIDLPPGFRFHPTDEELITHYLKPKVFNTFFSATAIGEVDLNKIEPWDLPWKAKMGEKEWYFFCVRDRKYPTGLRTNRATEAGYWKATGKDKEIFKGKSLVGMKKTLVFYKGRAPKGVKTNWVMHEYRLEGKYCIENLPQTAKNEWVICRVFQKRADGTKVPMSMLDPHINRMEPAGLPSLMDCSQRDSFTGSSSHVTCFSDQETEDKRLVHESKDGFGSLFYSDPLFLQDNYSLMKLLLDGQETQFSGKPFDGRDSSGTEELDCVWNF
# In short: as §1
# GST-NAP(1-166) = target: T5, GST-NAP(1-166) (Arabidopsis thaliana, UniProt O49255 1-166)
# T5 sequence: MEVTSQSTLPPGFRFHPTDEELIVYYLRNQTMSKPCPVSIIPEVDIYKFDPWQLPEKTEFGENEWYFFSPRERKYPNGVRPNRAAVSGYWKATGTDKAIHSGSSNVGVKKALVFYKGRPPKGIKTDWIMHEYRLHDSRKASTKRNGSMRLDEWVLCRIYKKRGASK
# In short: as §1
# GST-NST2(1-184) = target: T6, GST-NST2(1-184) (Arabidopsis thaliana, UniProt Q9M274 1-184)
# T6 sequence: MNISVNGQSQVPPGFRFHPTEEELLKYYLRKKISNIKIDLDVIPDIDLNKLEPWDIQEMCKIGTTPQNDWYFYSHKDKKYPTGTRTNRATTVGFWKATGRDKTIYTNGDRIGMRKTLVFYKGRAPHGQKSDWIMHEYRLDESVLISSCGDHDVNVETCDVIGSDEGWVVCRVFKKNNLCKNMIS
# In short: as §1
# GST-NTL8 NAC domain = target: T7, GST-NTL8 NAC domain (Arabidopsis thaliana, UniProt Q9XIN7 14-156)
# T7 sequence: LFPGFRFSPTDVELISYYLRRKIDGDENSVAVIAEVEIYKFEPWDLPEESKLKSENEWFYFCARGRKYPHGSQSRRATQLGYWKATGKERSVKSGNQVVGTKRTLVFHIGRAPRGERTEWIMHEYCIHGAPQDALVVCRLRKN
# In short: as §1
# GST-SND1(1-203) = target: T8, GST-SND1(1-203) (Arabidopsis thaliana, UniProt Q9LPI7 1-203)
# T8 sequence: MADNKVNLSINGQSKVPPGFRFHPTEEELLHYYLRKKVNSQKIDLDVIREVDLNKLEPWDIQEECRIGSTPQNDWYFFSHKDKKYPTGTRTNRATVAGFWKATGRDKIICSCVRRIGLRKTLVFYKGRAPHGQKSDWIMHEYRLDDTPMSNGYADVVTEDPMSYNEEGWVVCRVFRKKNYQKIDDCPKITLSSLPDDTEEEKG
# In short: as §1
# GST-VND3 NAC domain = target: T9, GST-VND3 NAC domain (Arabidopsis thaliana, UniProt Q9FH59 12-162)
# T9 sequence: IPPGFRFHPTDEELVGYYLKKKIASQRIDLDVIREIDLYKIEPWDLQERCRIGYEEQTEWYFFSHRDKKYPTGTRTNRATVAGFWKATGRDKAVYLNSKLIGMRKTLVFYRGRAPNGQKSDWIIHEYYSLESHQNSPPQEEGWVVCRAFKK
# In short: as §1
# GST-VND7 NAC domain = target: T10, GST-VND7 NAC domain (Arabidopsis thaliana, UniProt Q9C8W9 9-158)
# T10 sequence: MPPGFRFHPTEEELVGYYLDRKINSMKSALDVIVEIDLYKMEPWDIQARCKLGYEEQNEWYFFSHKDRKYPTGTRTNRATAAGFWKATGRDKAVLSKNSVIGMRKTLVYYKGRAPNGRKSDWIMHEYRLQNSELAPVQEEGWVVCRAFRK
# In short: as §1
# GST-ANAC019 NAC domain = target: T11, GST-ANAC019 NAC domain (Arabidopsis thaliana, UniProt Q9C932 14-162)
# T11 sequence: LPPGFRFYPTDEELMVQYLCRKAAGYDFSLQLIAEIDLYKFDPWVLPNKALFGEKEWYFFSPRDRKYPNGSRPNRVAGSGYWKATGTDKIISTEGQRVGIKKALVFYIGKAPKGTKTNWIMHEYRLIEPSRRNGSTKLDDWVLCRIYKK
# In short: as §1
# Chain of GST-NTL6(1-168) (Q9SCK6 1-168): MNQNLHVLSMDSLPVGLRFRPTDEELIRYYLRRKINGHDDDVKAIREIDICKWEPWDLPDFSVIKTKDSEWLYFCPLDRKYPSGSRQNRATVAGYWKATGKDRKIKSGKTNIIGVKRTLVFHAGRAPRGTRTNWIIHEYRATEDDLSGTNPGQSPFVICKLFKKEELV
Sequence,binding signal (GST-ANAC092(1-176)),binding signal (GST-NTL6(1-168)),binding signal (GST-ANAC055(1-171)),binding signal (GST-ATAF1 NAC domain),binding signal [1],binding signal (GST-NAP(1-166)),binding signal (GST-NST2(1-184)),binding signal (GST-NTL8 NAC domain),binding signal (GST-SND1(1-203)),binding signal (GST-VND3 NAC domain),binding signal (GST-VND7 NAC domain),binding signal (GST-ANAC019 NAC domain)
ATACTTAA,0.0831 E-score,0.445 E-score,0.14 E-score,0.245 E-score,0.164 E-score,0.0565 E-score,0.224 E-score,0.154 E-score,0.246 E-score,0.187 E-score,0.106 E-score,
ATTGCTTG,0.355 E-score,0.228 E-score,0.115 E-score,,0.408 E-score,,0.296 E-score,0.143 E-score,0.406 E-score,0.223 E-score,0.218 E-score,0.19 E-score
ATTGCTTC,0.259 E-score,0.348 E-score,0.0988 E-score,,0.351 E-score,,0.259 E-score,0.278 E-score,0.411 E-score,0.143 E-score,0.213 E-score,0.108 E-score
AGGGTAAG,0.0785 E-score,0.245 E-score,,,,0.0509 E-score,0.0565 E-score,0.429 E-score,0.111 E-score,0.0682 E-score,0.0597 E-score,0.0566 E-score
TATCGTAA,0.2 E-score,0.146 E-score,0.0984 E-score,0.188 E-score,0.337 E-score,0.0786 E-score,0.282 E-score,,0.418 E-score,0.143 E-score,0.236 E-score,
AAGCAAAC,0.331 E-score,0.359 E-score,0.194 E-score,0.137 E-score,0.355 E-score,0.119 E-score,0.31 E-score,0.336 E-score,0.401 E-score,0.181 E-score,0.206 E-score,
CTTACTTC,0.272 E-score,0.413 E-score,0.191 E-score,0.209 E-score,0.325 E-score,,0.267 E-score,0.4 E-score,0.387 E-score,0.209 E-score,0.23 E-score,0.227 E-score
CTTGCTTA,0.251 E-score,0.416 E-score,,0.136 E-score,0.347 E-score,,0.17 E-score,0.194 E-score,0.437 E-score,0.124 E-score,0.0501 E-score,0.0719 E-score
GTAACTTA,0.271 E-score,0.375 E-score,0.185 E-score,0.233 E-score,0.357 E-score,0.133 E-score,0.306 E-score,0.229 E-score,0.43 E-score,0.195 E-score,0.141 E-score,
CTAAGCAA,0.201 E-score,0.461 E-score,,,0.314 E-score,,0.272 E-score,0.254 E-score,0.473 E-score,0.134 E-score,0.184 E-score,0.0628 E-score
CTAAGTTA,0.294 E-score,0.393 E-score,0.13 E-score,0.173 E-score,0.279 E-score,,0.282 E-score,,0.413 E-score,0.21 E-score,0.0803 E-score,
AAGCAAGC,0.344 E-score,0.167 E-score,,,0.417 E-score,,0.23 E-score,0.209 E-score,0.443 E-score,0.139 E-score,0.114 E-score,0.0929 E-score
GCAAGCAA,0.367 E-score,0.26 E-score,0.0669 E-score,,0.42 E-score,,0.28 E-score,0.0916 E-score,0.4 E-score,0.0906 E-score,0.216 E-score,0.167 E-score
TAAAGCAA,0.138 E-score,0.134 E-score,,,0.293 E-score,,0.262 E-score,0.15 E-score,0.42 E-score,0.135 E-score,0.228 E-score,
GAGGAAAA,0.152 E-score,0.188 E-score,,0.1 E-score,0.152 E-score,,,0.402 E-score,0.142 E-score,0.12 E-score,0.114 E-score,
ACACGCGA,0.461 E-score,0.125 E-score,,,0.478 E-score,0.147 E-score,0.212 E-score,,0.309 E-score,0.0551 E-score,0.124 E-score,

# — paper PMC4081100, “A DNA-binding-site landscape and regulatory network analysis for NAC transcription factors in Arabidopsis thaliana”
